The test is described as follows: small-molecule microarray binders of probe aWnt5a, primary screen, biochemical, biotinylated probe, 635/667 nm fluorescence (AID 1113).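 Also: score merges 667 nm fluorescence intensity with signal-to-noise per printed feature.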 Particulars: higher = more signal.
The compound `O=C1[C@H]2C=C(I)[C@H](C[C@@H]2c2ccccc2)[C@@]12CO2` came in with a composite z-score of -0.0977.

As to `CC(C)NC(=O)[C@@H]1c2ccccc2C(=O)N(Cc2ccc(OC(F)(F)F)cc2)[C@H]1c1ccc(CO)cc1`, the composite z-score came out at 0.265.

`COc1ccc([Si](C)(C)[C@H]2[C@H](CC(=O)N3Cc4ccccc4C[C@H]3CO)O[C@@]3(C(=O)N(c4ccccc4)c4ccccc43)[C@@H]2C)cc1` came in with a composite z-score of 0.127.

Turning to `CC(C)(C)N1CC=CC23O[C@@H]4/C=C\CCCOC(=O)C4[C@H]2C(=O)N(CCCO)[C@@H]3C1=O` (some centres not stated), the composite z-score was -0.172.

As for `O=C1C2C=CC(C(O)c3ccc([N+](=O)[O-])cc3)N(Nc3ccccc3F)C2C(=O)N1c1ccccc1` (configuration not stated), the composite z-score worked out at 0.0919.

`COc1ccccc1CN1C(=O)c2ccccc2[C@](Cc2ccccc2I)(C(=O)NCC(C)C)[C@@H]1c1ccc(CO)cc1` returned a composite z-score of -0.0529.

In the case of `C=C(CCCC)/C(=C/C[C@H](OC(=O)c1ccncc1)c1ccc(OCCO)cc1)c1cnc2ccccc2c1`, the composite z-score is -0.129.

For `CCCC[C@H]1C[C@@H]1[C@@H]1N(C(C)=O)[C@H](c2cccc(OC)c2)CC12CC2`, the composite z-score is -0.0276.

`O=C1O[C@H](Cc2ccccc2)[C@@H]2[C@H]3C=CCCC=C3CN2[C@H]1Cc1ccc(O)cc1` yielded a composite z-score of -0.0991.

As for `COCCOC(=O)N1C(=O)[C@@]2(c3cc(C#CCC(C(=O)OC)C(=O)OC)ccc31)[C@H](C(=O)Nc1nc3ccccc3s1)[C@H]1C(=O)O[C@H](c3ccccc3)[C@H](c3ccccc3)N1[C@@H]2c1ccc(OCCO)cc1`, the composite z-score turned out to be 0.0377.

For `CCCCCCc1nc(Cc2cc(OC)c(OC)c(OC)c2)cc2c1[Si](C(C)C)(C(C)C)O[C@H]2c1ccccc1`, the composite z-score was -0.124.

Compound `COC(=O)c1cccc([C@H]2OC(=CC(=O)OC(C)C)C[C@@H](c3cccc(C(=O)OC)c3)O2)c1` returned a composite z-score of 0.4.

Turning to `C=CC[C@]1(C(=O)NCC(O)CO)COC(c2ccc(OCCCO)cc2)=N1` (some centres not stated), the composite z-score came to 0.0618.

Regarding `COC(=O)[C@@]1(Cc2ccccc2)[C@H]2c3cc(C(=O)N(C)C)n(Cc4ccc(C(F)(F)F)nc4)c3C[C@H]2CN1C(=O)c1ccccc1`, the composite z-score was determined as 0.223.

Take `CCCNC(=O)[C@@]1(c2ccc([N+](=O)[O-])cc2)CC(=O)N(C(C)C)[C@@H]1c1ccc(CO)cc1`: the composite z-score is -0.18.

As to `C[C@@H]1NC(=O)C([C@@H](C)OCc2ccccc2)NC(=O)[C@@]23C(=O)N[C@@H](Cc4ccccc4)C2[C@H](C)[C@@]2(C)O[C@H]2C3/C=C/C/C=C\CNC1=O` (some centres not stated), the composite z-score is -0.172.

For `CCOC(=O)C1=C[C@@H](C(C)(C)C)N(S(=O)(=O)c2ccc(C)cc2)[C@H]1c1ccc(C#N)cc1`, the composite z-score is 0.055.
